Assay [1] has as its target Mitogen-activated protein kinase 3 (Homo sapiens) (UniProt P27361). Particulars: at 1 µM.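 Further: values are mean percent inhibition of MAPK3.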
The target in assay [2] is SRSF protein kinase 3 (Homo sapiens) (UniProt Q9UPE1). The following applies: at 0.1 µM.
For assay [3] the target is unchanged. The following applies: at 1 µM.
Assay [4] addresses Mitogen-activated protein kinase 14 (Homo sapiens) (UniProt Q16539). The following applies: at 0.1 µM.
Assay [5] shares this target. The following applies: at 1 µM.
For assay [6], the target named is Mitogen-activated protein kinase 11 (Homo sapiens) (UniProt Q15759). The following applies: at 0.1 µM.
Assay [7] shares this target. The following applies: at 1 µM.
Assay [8] addresses T1, Mitogen-activated protein kinase 13 (Homo sapiens) (UniProt O15264).
T1 sequence (whole entry): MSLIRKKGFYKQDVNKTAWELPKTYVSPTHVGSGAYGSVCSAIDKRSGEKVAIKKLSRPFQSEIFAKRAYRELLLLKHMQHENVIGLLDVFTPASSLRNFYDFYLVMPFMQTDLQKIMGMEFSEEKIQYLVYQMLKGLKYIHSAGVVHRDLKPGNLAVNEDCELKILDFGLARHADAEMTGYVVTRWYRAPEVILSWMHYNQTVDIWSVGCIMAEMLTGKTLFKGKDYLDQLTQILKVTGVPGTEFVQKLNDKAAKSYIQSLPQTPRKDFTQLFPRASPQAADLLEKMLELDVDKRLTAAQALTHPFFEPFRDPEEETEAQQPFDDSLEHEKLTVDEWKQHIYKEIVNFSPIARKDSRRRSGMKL
The following applies: at 0.1 µM.

For assay [9], the target named is T1, Mitogen-activated protein kinase 13 (Homo sapiens). Particulars: at 1 µM.
Assay [10] concerns the target T2, Mitogen-activated protein kinase 12 (Homo sapiens) (UniProt P53778).
T2 sequence (whole entry): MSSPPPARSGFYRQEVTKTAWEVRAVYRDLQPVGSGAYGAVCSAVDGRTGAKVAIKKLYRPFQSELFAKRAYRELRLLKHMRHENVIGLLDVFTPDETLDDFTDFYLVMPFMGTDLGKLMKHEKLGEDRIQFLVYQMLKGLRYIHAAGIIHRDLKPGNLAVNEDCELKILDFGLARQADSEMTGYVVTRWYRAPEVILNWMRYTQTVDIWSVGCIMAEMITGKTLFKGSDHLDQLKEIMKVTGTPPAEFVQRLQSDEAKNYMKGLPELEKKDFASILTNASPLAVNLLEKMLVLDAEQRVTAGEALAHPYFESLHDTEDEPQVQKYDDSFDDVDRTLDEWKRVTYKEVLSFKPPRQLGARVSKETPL
Particulars: at 0.1 µM.

Assay [11] deals with T2, Mitogen-activated protein kinase 12 (Homo sapiens). Particulars: at 1 µM.
Assay [12] addresses SRSF protein kinase 1 (Homo sapiens) (UniProt Q96SB4). The following applies: at 0.1 µM.
Assay [13] has the same target. Particulars: at 1 µM.
The target in assay [14] is Phosphatidylinositol 4,5-bisphosphate 3-kinase catalytic subunit alpha isoform (Homo sapiens) (UniProt P42336). The following applies: at 0.1 µM.
The target is the same in assay [15]. The following applies: at 1 µM.
The target in assay [16] is T3, Phosphatidylinositol 4,5-bisphosphate 3-kinase catalytic subunit delta isoform (Homo sapiens) (UniProt O00329).
T3 sequence (whole entry): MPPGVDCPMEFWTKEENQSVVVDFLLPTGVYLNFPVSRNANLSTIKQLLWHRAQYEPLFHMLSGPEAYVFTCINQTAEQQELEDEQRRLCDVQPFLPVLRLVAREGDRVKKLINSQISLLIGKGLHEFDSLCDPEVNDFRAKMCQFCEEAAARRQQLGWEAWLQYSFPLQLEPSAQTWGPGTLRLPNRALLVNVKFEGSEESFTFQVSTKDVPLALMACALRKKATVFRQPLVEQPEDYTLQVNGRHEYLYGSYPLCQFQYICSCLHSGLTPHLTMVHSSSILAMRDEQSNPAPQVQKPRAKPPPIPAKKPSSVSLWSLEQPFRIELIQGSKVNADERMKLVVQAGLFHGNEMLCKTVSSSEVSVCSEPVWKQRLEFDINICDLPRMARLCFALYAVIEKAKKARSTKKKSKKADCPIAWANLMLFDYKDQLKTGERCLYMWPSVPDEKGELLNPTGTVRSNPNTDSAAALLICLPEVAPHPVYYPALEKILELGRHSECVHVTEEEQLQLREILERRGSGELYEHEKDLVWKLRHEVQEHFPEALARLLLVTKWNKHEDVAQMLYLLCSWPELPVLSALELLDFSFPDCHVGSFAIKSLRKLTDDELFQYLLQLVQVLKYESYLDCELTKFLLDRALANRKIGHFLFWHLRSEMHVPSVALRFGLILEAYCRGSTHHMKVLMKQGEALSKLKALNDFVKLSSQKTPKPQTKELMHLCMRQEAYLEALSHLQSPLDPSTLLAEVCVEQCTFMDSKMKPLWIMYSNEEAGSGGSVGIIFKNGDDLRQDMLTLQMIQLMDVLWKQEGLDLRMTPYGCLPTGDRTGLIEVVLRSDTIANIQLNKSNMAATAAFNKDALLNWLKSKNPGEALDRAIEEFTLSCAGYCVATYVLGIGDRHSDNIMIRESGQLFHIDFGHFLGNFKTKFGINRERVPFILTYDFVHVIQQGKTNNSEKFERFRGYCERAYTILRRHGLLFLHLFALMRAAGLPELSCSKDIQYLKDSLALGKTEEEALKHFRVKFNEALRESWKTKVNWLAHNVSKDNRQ
The following applies: at 0.1 µM.

In assay [17] the target is T3, Phosphatidylinositol 4,5-bisphosphate 3-kinase catalytic subunit delta isoform (Homo sapiens). The following applies: at 1 µM.
Assay [18] has as its target Phosphatidylinositol 4-kinase beta (Homo sapiens) (UniProt Q9UBF8). The following applies: at 0.1 µM.
For assay [19] the target is unchanged. The following applies: at 1 µM.
Assay [20] deals with Sphingosine kinase 1 (Homo sapiens) (UniProt Q9NYA1). The following applies: at 0.1 µM.

Among the data in ChEMBL document CHEMBL1961873, “Compounds: GSK PKIS; Assays: Nanosyn kinase panel” (2012) are inhibition values, retold here.

As usually defined, the inhibition is the drop in the measured response relative to a control, in per cent.

Sequence of Mitogen-activated protein kinase 11 (Homo sapiens) (Q15759 whole entry): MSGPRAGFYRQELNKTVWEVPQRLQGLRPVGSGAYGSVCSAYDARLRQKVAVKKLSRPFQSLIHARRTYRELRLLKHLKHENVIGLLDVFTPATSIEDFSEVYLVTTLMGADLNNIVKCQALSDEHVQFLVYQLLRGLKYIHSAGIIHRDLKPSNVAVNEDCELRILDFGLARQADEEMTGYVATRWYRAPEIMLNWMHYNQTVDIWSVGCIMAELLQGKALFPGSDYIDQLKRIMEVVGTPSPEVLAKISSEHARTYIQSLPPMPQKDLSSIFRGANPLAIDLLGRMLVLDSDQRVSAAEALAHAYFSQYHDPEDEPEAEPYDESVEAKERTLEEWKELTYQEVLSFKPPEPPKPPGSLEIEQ
Sequence of Mitogen-activated protein kinase 3 (Homo sapiens) (P27361 whole entry): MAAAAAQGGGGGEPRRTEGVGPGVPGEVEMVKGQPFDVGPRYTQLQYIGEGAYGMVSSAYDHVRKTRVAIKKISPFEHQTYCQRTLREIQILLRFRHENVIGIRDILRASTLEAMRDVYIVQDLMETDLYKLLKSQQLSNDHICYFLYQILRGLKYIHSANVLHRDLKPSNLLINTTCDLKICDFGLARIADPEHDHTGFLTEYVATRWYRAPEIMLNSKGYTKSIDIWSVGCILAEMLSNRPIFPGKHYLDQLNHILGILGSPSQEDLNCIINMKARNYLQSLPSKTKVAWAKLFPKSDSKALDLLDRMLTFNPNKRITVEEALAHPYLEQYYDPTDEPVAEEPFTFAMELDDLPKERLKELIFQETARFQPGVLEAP
Sequence of Phosphatidylinositol 4,5-bisphosphate 3-kinase catalytic subunit alpha isoform (Homo sapiens) (P42336 whole entry, canonical isoform): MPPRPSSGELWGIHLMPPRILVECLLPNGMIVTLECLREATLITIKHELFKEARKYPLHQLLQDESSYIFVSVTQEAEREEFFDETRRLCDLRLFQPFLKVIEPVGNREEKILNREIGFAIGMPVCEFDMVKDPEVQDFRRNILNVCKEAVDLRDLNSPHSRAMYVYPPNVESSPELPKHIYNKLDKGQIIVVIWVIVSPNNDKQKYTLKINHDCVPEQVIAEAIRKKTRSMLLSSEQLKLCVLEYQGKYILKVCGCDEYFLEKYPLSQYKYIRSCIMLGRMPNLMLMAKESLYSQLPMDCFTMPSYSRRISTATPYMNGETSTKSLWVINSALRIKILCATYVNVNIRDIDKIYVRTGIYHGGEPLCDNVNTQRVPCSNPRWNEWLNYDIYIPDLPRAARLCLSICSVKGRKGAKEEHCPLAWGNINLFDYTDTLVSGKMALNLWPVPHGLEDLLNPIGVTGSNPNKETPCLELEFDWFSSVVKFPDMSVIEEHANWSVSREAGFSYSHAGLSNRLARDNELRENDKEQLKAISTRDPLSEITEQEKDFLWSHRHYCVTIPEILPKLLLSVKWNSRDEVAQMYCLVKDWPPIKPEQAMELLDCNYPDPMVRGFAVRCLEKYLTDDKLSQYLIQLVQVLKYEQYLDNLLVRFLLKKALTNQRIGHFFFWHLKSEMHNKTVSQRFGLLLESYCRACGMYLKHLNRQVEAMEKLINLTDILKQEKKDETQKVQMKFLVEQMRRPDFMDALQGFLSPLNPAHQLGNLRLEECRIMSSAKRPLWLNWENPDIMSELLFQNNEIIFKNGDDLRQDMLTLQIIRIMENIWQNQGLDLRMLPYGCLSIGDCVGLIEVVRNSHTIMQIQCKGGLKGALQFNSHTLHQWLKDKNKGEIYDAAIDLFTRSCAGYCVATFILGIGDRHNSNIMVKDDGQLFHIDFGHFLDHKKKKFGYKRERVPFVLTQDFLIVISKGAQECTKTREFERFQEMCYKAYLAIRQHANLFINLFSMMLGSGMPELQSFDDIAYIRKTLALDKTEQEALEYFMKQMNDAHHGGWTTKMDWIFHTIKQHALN
Sequence of SRSF protein kinase 1 (Homo sapiens) (Q96SB4 whole entry): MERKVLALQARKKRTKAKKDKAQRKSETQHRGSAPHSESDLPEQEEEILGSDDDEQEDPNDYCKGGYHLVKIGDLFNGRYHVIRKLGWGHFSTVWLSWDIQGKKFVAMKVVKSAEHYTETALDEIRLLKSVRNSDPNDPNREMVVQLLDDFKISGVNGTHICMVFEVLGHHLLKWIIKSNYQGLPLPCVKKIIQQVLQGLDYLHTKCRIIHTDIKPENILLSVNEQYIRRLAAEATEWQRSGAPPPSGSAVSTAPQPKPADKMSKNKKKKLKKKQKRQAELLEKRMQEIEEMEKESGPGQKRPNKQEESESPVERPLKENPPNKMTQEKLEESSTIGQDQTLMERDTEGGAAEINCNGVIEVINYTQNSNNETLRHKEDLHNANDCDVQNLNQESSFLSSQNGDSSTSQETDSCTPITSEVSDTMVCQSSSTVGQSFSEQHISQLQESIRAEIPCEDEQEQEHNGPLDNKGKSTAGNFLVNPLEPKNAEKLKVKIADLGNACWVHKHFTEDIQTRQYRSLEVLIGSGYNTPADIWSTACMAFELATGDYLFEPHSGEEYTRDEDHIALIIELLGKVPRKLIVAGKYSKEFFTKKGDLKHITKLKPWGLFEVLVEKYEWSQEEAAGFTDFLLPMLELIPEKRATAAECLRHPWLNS
Sequence of Phosphatidylinositol 4-kinase beta (Homo sapiens) (Q9UBF8 2-816 limits assumed): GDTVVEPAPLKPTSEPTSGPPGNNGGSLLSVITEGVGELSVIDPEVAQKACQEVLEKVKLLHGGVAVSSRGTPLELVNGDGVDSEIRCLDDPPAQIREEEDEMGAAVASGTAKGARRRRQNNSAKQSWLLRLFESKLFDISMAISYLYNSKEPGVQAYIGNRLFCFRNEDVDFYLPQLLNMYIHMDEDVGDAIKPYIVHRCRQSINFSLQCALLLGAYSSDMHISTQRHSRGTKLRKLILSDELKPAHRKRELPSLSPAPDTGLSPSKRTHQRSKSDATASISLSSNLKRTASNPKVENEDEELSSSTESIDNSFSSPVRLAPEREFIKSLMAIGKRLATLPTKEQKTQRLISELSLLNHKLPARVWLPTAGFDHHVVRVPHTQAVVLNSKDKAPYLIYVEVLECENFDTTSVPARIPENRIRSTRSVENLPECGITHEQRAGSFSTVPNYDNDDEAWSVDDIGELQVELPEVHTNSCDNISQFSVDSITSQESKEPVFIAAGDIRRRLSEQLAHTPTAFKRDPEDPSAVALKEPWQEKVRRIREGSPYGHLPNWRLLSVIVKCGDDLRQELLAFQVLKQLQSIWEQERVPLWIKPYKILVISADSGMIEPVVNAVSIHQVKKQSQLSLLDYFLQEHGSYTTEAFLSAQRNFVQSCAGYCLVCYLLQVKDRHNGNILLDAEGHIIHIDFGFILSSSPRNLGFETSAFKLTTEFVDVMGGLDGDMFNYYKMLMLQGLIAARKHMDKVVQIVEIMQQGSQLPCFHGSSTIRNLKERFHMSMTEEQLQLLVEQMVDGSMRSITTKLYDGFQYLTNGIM
Sequence of Sphingosine kinase 1 (Homo sapiens) (Q9NYA1 whole entry): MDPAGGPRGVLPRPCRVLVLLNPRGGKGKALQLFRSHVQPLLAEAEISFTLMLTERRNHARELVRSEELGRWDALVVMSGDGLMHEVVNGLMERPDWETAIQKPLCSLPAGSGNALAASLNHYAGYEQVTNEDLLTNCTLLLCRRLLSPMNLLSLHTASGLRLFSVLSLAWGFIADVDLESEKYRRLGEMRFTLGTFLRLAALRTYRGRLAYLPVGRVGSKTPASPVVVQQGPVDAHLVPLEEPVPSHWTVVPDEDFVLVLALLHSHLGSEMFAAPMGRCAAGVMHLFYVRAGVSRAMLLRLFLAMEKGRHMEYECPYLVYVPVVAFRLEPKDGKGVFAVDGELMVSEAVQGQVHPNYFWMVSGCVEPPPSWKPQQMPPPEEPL
Sequence of Mitogen-activated protein kinase 14 (Homo sapiens) (Q16539 whole entry): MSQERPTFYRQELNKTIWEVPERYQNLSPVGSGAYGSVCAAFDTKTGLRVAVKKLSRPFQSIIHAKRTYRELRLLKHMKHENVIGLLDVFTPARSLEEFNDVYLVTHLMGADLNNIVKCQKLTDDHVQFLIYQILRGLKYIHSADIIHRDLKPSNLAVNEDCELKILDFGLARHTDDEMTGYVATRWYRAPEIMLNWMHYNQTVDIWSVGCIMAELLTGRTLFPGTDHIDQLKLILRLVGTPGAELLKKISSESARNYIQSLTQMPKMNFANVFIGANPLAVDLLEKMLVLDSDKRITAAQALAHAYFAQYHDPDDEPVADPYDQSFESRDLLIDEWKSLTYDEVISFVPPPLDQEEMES
Sequence of SRSF protein kinase 3 (Homo sapiens) (Q9UPE1 whole entry): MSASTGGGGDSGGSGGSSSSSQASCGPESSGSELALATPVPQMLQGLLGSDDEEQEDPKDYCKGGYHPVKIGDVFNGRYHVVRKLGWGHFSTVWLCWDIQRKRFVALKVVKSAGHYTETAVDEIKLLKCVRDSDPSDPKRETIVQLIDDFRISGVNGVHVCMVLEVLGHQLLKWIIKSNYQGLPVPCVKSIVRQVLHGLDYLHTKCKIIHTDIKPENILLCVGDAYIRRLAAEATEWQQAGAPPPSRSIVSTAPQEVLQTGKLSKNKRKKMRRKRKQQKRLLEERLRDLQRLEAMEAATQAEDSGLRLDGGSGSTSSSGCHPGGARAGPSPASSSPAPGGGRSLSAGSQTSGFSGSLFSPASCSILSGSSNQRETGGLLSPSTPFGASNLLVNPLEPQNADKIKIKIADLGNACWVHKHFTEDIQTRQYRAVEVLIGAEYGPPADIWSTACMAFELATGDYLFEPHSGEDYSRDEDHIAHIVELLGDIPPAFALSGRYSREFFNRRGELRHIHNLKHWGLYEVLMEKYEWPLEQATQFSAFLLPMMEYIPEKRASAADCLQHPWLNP

Consider `CN(C)CCOc1ccc(-c2nc(-c3ccncc3)c(-c3ccc4c(c3)CC/C4=N\O)[nH]2)cc1`, for which the inhibition in assay [1] stood at 3.36%; in assay [2], 1.13%; in assay [3] it was 1.14%; in assay [4], 3.87%; in assay [5], 15.9%; in assay [6], 2.37%. The inhibition in [7] is 6.69%; in assay [8] it was 0.98%; in [9], 4.84%; in assay [10] it was 1.54%; in assay [11], 1.28%; in assay [12], -0.47%. Further, the inhibition in [13] is -0.41%; in assay [14] it was 3.08%; in [15] it was 3.29%; in assay [16], 1.62%; in [17], 4.12%; in [18], -1.17%. Also, the figures for the inhibition in assay [19] and in assay [20] were -2.78% and 11.7%, respectively.
In the case of `COC(=O)Nc1nc2ccc(Oc3ccc(NC(=O)Nc4cccc(Cl)c4)cc3)cc2[nH]1`, the inhibition was -0.19% in assay [1]; -1.41% in assay [2]; 1.25% in assay [3]; 7.99% in [4]; 12% in assay [5]; 3.94% in assay [6]. The inhibition is 8.82% in [7]; 0.49% in [8]; -0.38% in [9]; 0.03% in assay [10]; 0.02% in assay [11]; -2.58% in [12]. The inhibition in [13] was -2.98%; in assay [14], -0.11%; in assay [15] it was 4.1%; in assay [16] it was -0.7%; in assay [17], 3.93%; in [18], 3.19%. The figures for the inhibition in [19] and in assay [20] were -4.1% and 1.12%, respectively.
Consider `NC(=O)c1sc(-n2cnc3ccc(C(F)(F)F)cc32)cc1OCc1ccccc1Br`, for which the inhibition in [1] is 0.62%; in assay [2], -1.67%; in assay [3], -0.41%; in [4], 8.95%; in assay [5], 10.3%; in assay [6], 2.71%. Besides, the inhibition was 5.44% in assay [7]; -1.12% in assay [8]; 3.69% in assay [9]; 1.64% in assay [10]; 2.37% in assay [11]; -1.69% in assay [12]. Besides, the inhibition in assay [13] is -2.85%; in [14], 3.78%; in assay [15], 4.29%; in assay [16], 1.52%; in assay [17], 4.21%; in [18], -2.33%. The results for the inhibition in assay [19] and in [20] were -2.08% and 2.38%, respectively.
For `CCN(CC)S(=O)(=O)c1ccc(OC)c(Nc2ncc(-c3ccccc3)o2)c1`, the inhibition in assay [1] stood at 4.26%; in [2], 0.09%; in assay [3], 0.88%; in assay [4] it was 1.78%; in [5], 1.27%; in assay [6] it was 3.74%. Further, the inhibition was 4.45% in assay [7]; -0.22% in assay [8]; -0.16% in [9]; -2.06% in [10]; 0.41% in [11]; 1.34% in [12]. The inhibition in assay [13] was 2.14%; in assay [14], -0.56%; in assay [15], -2.02%; in assay [16] it was -0.81%; in [17] it was -1.28%; in assay [18], 1.63%. Moreover, the inhibition in assay [19] is 0.66%; in [20], 0.47%.
Consider `Fc1cccc(COc2ccc(Nc3ncnc4sc(-c5ccco5)cc34)cc2Cl)c1`, for which the inhibition is 4.3% in [1]; -0.82% in assay [2]; 1.38% in assay [3]; 7.31% in [4]; 6.29% in assay [5]; 4.57% in [6]. The inhibition in assay [7] was 6.75%; in [8] it was 4.02%; in [9] it was 3.46%; in assay [10], 3.22%; in assay [11], 4.18%; in assay [12] it was -1.79%. The inhibition in [13] is -2.01%; in assay [14] it was 6.18%; in [15], 17.2%; in [16], 2.28%; in assay [17] it was 12.4%; in [18], -1.28%. Besides, the figures for the inhibition in assay [19] and in [20] were 0.68% and 0%, respectively.
Turning to `CN1CCC(n2cnc(-c3ccc(F)cc3)c2-c2ccnc(N)n2)CC1`, the inhibition in [1] is 3.12%; in assay [2], -0.19%; in [3], -0.82%; in [4] it was 49.7%; in [5] it was 83%; in assay [6], 5.11%. The inhibition in [7] was 30.6%; in assay [8] it was 0.27%; in assay [9], 4.13%; in [10], 0.59%; in assay [11], 2.49%; in assay [12], -1.72%. The inhibition is -1.48% in assay [13]; 1.81% in [14]; 5.12% in assay [15]; 4.38% in assay [16]; 27.1% in assay [17]; 1.13% in assay [18]. In addition, the inhibition in assay [19] was 3.14%; in [20] it was -2.21%.
For the compound `CCCN1CCC(c2ccc(Nc3nc(Nc4cc(F)ccc4C(N)=O)c4cc[nH]c4n3)c(OC)c2)CC1`, the inhibition in [1] was 13.1%; in assay [2], 0.67%; in assay [3], 25.4%; in assay [4] it was 1.69%; in [5], 11.7%; in assay [6], 6.28%. The inhibition was 14.3% in assay [7]; 0.03% in assay [8]; 5.13% in assay [9]; 1.44% in [10]; 2.82% in [11]; -0.15% in assay [12]. In addition, the inhibition was 12.7% in assay [13]; 3.82% in assay [14]; 3.17% in assay [15]; 2.18% in assay [16]; 13.3% in assay [17]; -9.61% in [18]. Further, the inhibition is -8.79% in [19] and -0.97% in [20].
